From PubChem BioAssay (Tox21)
Inconclusive results are not listed. Entries that show only a call come without a potency. Active and inactive are the calls of the source. Unless noted, calls follow the shape of the dose curve; as a rule, active = well fitted curve in the direction sought with a large enough effect in the repeat runs; inconclusive = weak or mixed curves; inactive = no such curve, though single readings can be large; an effect the other way counts as inactive or inconclusive.

Key:
[1] = qHTS assay to identify small molecule antagonists of the glucocorticoid receptor (GR) signaling pathway - cell viability counter screen (AID 720693); also: nearly all actives have a fitted effect of over 55% in size
[2] = qHTS assay for identifying genotoxic compounds that show differential cytotoxicity against isogenic chicken DT40 cell lines with known DNA damage response pathways - Rad54/Ku70 mutant cell line (AID 743015); also: nearly all actives have a fitted effect of over 60% in size; also: potency is read from the fitted curve at half-maximal effect
[3] = qHTS assay to identify small molecule antagonists of the androgen receptor (AR) signaling pathway - cell viability counter screen (AID 743033; also: nearly all actives have a fitted effect of over 45% in size)
[4] = qHTS assay to identify small molecule antagonists of the androgen receptor (AR) signaling pathway using the MDA cell line - cell viability counter screen (AID 743041; also: nearly all actives have a fitted effect of over 45% in size)
How it was run: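 qHTS viability read-out; MDA-kb2 AR-luc; R1881-stimulated; 16 h exposure at 37C, 0% CO2; CellTiter-Fluor, 30 min; fluorescence intensity.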

[5] = qHTS assay to identify small molecule antagonists of the thyroid receptor (TR) signaling pathway (AID 743065); also: nearly all actives have a fitted effect of over 55% in size; also: potency is read from the fitted curve at half-maximal effect
How it was run: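 GH3.TRE-Luc rat pituitary cells carrying two TR response elements driving luciferase were plated for 4 h, given compound plus 1 nM T3 (final), and incubated 23.5 h at 37 C. ONE-Glo luminescence measured reporter inhibition; CellTiter-Fluor fluorescence tracked cytotoxicity.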

[6] = system: thyroid hormone receptor (rat, GH3 cells); assay: qHTS assay to identify small molecule agonists of the thyroid receptor (TR) signaling pathway (AID 743066; calls by dose curve)
[7] = biological target: Estrogen receptor (Homo sapiens) (UniProt P03372); assay: qHTS assay to identify small molecule antagonists of the estrogen receptor alpha (ER-alpha) signaling pathway (AID 743069; active = well fitted curve in the direction sought with a large enough effect in the signal ratio in the repeat runs, not every such curve was filed as active; the % refers to the signal ratio)
How it was run: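 Screening used a UAS-driven beta-lactamase reporter integrated into HEK293 cells expressing ER-alpha, stimulated with 17beta-estradiol alongside test compounds over 18 hr at 37C; signal came from LiveBLAzer B/G FRET fluorescence.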

[8] = qHTS assay to identify small molecule antagonists of the estrogen receptor alpha (ER-alpha) signaling pathway - cell viability counter screen (AID 743074; calls by dose curve; also: nearly all actives have a fitted effect of over 45% in size)
[9] = biological target: Estrogen receptor (Homo sapiens) (UniProt P03372); assay: qHTS assay to identify small molecule agonists of the estrogen receptor alpha (ER-alpha) signaling pathway (AID 743075; calls by dose curve)
[10] = biological target: Estrogen receptor (Homo sapiens) (UniProt P03372); assay: qHTS assay to identify small molecule agonists of the estrogen receptor alpha (ER-alpha) signaling pathway using the BG1 cell line (AID 743079); also: nearly all actives have a fitted effect of over 20% in size; also: potency is read from the fitted curve at half-maximal effect
[11] = qHTS assay to identify small molecule antagonists of the estrogen receptor alpha (ER-alpha) signaling pathway using the BG1 cell line - cell viability counter screen (AID 743081);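 also: compound given together with 17beta-estradiol as the ER stimulus; series mostly up to about 70 µM; nearly all actives have a fitted effect of over 45% in size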
Aromatase (Homo sapiens) = Aromatase (Homo sapiens) (UniProt P11511); assay: qHTS assay to identify aromatase inhibitors (AID 743083); also: series mostly up to about 70 µM; nearly all actives have a fitted effect of over 55% in size
[12] = qHTS assay for identifying genotoxic compounds that show differential cytotoxicity against isogenic chicken DT40 cell lines with known DNA damage response pathways - wild type cell line (AID 743012); also: nearly all actives have a fitted effect of over 60% in size; also: potency is read from the fitted curve at half-maximal effect
How it was run: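 Viability of DNA repair-proficient chicken DT40 cells was assessed by CellTiter-Glo luminescence following 40 h compound exposure at 37 C/5% CO2.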

[13] = qHTS assay to identify small molecule antagonists of the thyroid receptor (TR) signaling pathway - cell viability counter screen (AID 743064); also: nearly all actives have a fitted effect of over 50% in size; also: potency is read from the fitted curve at half-maximal effect
How it was run: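 Fluorescence from CellTiter-Fluor, added after 23.5 h exposure at 37 °C, reported viability of GH3.TRE-Luc cells co-treated with compound and 1 nM T3. Measured in the same wells as the luciferase TR readout.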

[14] = qHTS assay to identify small molecule antagonists of the estrogen receptor alpha (ER-alpha) signaling pathway using the BG1 cell line (AID 743080; calls by dose curve;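 also: BG1 cells stimulated with 17beta-estradiol alongside compound; series mostly up to about 70 µM; nearly all actives have a fitted effect of over 25% in size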)
How it was run: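 Seeding, 24 h rest, compound transfer from DMSO, 17beta-estradiol addition, 21.5 h incubation, CellTiter-Fluor (30 min, 37 C), then ONE-Glo (30 min, room temperature): this sequence was run on BG1-Luc-4E2 reporter cells.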

[15] = biological target: Androgen receptor (Homo sapiens) (UniProt P10275); assay: qHTS assay to identify small molecule agonists of the androgen receptor (AR) signaling pathway using the MDA cell line (AID 743040; also: nearly all actives have a fitted effect of over 20% in size)
How it was run: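 Agonist activity is measured as luciferase luminescence in human MDA-kb2 cells whose MMTV reporter responds to both AR and GR. Compounds in DMSO incubate 16 h at 37C, 0% CO2, and ONE-Glo is read after 30 min.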

[16] = biological target: Androgen receptor (Homo sapiens) (UniProt P10275); assay: qHTS assay to identify small molecule antagonists of the androgen receptor (AR) signaling pathway using the MDA cell line (AID 743042; also: nearly all actives have a fitted effect of over 55% in size)
How it was run: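 MDA-kb2 cells (human breast carcinoma, stably carrying an MMTV-luciferase reporter responsive to AR and GR) were plated at 3,000 cells/well and preincubated 5 hr at 37C, then given compound plus R1881 agonist for 16 h. ONE-Glo luminescence was read.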

[17] = qHTS assay for identifying genotoxic compounds that show differential cytotoxicity against isogenic chicken DT40 cell lines with known DNA damage response pathways - Rev3 mutant cell line (AID 743014); also: nearly all actives have a fitted effect of over 55% in size; also: potency is read from the fitted curve at half-maximal effect
[18] = biological target: Androgen receptor (Homo sapiens) (UniProt P10275); assay: qHTS assay to identify small molecule antagonists of the androgen receptor (AR) signaling pathway (AID 743035; active = well fitted inhibition curve with a large enough effect in the signal ratio in the repeat runs, not every such curve was filed as active; the % refers to the signal ratio; also: potency is read from the fitted curve at half-maximal effect)
How it was run: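 Reporter HEK293 cells were exposed to compounds and R1881 overnight (16 h, 37C); beta-lactamase activity was then quantified by FRET fluorescence.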

[19] = biological target: Androgen receptor (Homo sapiens) (UniProt P10275); assay: qHTS assay to identify small molecule agonists of the androgen receptor (AR) signaling pathway (AID 743036; active = well fitted activation curve with a large enough effect in the signal ratio in the repeat runs, with a control signal flat, not every such curve was filed as active; the % refers to the signal ratio)
How it was run: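 Fluorescence from a beta-lactamase FRET substrate served as read-out in AR-UAS-bla GripTite HEK293 cells. Cells were treated with DMSO-dissolved compounds for 16 h at 37C, then with LiveBLAzer B/G substrate for 2 h at room temperature.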

Sequence of Aromatase (Homo sapiens) (P11511 whole entry, looked up): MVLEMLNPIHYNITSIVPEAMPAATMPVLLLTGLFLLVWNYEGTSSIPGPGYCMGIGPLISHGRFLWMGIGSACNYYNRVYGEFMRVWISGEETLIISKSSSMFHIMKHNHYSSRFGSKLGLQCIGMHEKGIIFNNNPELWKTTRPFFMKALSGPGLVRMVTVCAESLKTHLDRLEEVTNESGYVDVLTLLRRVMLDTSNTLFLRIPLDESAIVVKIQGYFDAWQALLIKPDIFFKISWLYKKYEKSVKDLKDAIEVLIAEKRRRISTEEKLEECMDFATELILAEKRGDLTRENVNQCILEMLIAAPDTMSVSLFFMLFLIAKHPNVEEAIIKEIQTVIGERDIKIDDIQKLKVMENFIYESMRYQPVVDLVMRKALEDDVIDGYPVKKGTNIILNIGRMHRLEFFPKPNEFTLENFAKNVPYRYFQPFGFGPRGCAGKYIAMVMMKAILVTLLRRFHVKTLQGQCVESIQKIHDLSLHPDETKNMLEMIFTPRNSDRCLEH
Sequence of Androgen receptor (Homo sapiens) (P10275 whole entry, looked up): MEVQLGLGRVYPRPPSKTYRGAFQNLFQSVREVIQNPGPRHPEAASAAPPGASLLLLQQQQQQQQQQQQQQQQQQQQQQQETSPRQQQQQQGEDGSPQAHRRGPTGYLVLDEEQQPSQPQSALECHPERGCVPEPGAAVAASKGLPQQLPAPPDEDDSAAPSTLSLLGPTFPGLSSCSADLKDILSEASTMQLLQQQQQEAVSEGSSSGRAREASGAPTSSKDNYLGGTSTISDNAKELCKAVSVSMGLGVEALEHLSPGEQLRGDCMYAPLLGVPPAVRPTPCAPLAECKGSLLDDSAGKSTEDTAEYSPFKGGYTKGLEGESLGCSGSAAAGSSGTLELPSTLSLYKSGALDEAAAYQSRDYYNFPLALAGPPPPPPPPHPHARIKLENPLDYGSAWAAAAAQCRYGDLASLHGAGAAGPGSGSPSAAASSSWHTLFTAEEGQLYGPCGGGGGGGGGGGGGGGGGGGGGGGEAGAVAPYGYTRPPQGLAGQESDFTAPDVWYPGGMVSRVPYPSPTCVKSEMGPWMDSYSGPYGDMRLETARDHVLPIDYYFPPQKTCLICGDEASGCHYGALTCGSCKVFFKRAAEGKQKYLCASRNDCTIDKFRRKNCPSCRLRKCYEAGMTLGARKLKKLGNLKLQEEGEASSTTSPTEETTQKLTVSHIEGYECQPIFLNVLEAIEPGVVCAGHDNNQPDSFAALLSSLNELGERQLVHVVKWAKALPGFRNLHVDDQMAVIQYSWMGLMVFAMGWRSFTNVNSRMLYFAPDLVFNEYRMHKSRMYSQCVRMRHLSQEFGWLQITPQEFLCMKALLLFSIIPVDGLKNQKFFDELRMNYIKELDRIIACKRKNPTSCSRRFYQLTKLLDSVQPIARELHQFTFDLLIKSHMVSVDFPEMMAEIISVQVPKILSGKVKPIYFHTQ
Sequence of Estrogen receptor (Homo sapiens) (P03372 whole entry, looked up): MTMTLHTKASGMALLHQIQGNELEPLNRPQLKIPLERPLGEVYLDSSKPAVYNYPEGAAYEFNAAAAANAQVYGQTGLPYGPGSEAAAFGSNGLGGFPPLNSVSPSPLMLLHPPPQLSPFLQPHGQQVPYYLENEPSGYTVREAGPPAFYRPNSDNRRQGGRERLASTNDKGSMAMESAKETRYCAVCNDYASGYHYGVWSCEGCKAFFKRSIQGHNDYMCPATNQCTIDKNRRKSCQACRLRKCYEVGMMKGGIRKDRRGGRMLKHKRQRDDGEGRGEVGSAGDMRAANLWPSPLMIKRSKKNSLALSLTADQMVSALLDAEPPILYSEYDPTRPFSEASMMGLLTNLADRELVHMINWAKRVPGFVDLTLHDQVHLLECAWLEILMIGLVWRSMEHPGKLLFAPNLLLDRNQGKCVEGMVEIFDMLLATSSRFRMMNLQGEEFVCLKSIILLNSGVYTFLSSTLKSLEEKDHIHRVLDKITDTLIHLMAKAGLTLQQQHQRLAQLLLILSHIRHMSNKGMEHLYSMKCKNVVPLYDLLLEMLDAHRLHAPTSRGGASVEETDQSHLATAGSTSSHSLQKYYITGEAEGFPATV

SMILES | Potency [1] | Potency [2] | Potency [3] | Potency [4] | Potency [5] | Potency [6] | Potency [7] | Potency [8] | Potency [9] | Potency [10] | Potency [11] | Potency (Aromatase (Homo sapiens)) | Potency [12] | Potency [13] | Potency [14] | Potency [15] | Potency [16] | Potency [17] | Potency [18] | outcome [19]
COC(N)=O | inactive | inactive | inactive | inactive | inactive | inactive | inactive | inactive | inactive | inactive | inactive | inactive | – | – | – | – | – | – | – | –
NNC(=O)c1cccnc1 | inactive | inactive | inactive | inactive | – | inactive | inactive | inactive | inactive | – | inactive | inactive | inactive | inactive | – | – | – | – | – | –
Nc1ccc(N=Nc2ccc(-c3ccc(N=Nc4c(S(=O)(=O)O)cc5cc(S(=O)(=O)O)c(N=Nc6ccccc6)c(O)c5c4N)cc3)cc2)c(N)c1 | inactive | inactive | inactive | inactive | – | inactive | – | – | inactive | inactive | inactive | – | inactive | – | – | – | – | – | – | –
CC(C)N(CCC(C(N)=O)(c1ccccc1)c1ccccn1)C(C)C (centres undefined) | inactive | inactive | inactive | inactive | inactive | inactive | – | inactive | – | – | inactive | inactive | inactive | inactive | – | – | – | – | – | –
CC(=O)[C@H]1CC[C@H]2[C@@H]3CC[C@H]4C[C@](C)(O)CC[C@]4(C)[C@H]3CC[C@]12C | inactive | inactive | inactive | inactive | – | inactive | inactive | inactive | inactive | inactive | inactive | inactive | inactive | – | inactive | – | – | – | – | –
C=CC(=O)NCNC(=O)C=C | inactive | 61 µM (active) | – | inactive | inactive | inactive | – | – | inactive | – | – | inactive | – | – | – | inactive | inactive | – | – | –
O=NN1CCNCC1 | inactive | inactive | inactive | inactive | inactive | inactive | inactive | inactive | inactive | inactive | inactive | inactive | – | inactive | inactive | – | – | inactive | – | –
CC(C)O.CC(C)O.OCCN(CCO)CCO.OCCN(CCO)CCO.[Ti] | inactive | inactive | inactive | inactive | inactive | inactive | – | inactive | – | – | inactive | – | – | inactive | – | – | – | inactive | – | –
N#C/C(N)=C(/N)C#N | inactive | inactive | inactive | inactive | inactive | inactive | inactive | inactive | inactive | inactive | inactive | inactive | inactive | inactive | – | – | – | – | – | –
CCCN(CCC)c1c([N+](=O)[O-])cc(S(C)(=O)=O)cc1[N+](=O)[O-] | inactive | – | inactive | inactive | inactive | inactive | – | inactive | inactive | – | inactive | inactive | – | – | – | – | – | inactive | – | –
CC(C)=CCOc1c2occc2cc2ccc(=O)oc12 | inactive | – | inactive | inactive | inactive | inactive | inactive | inactive | inactive | inactive | – | inactive | 26.6 µM (active) | inactive | inactive | inactive | inactive | – | inactive | inactive
CCOP(=S)(OCC)Oc1nc(Cl)c(Cl)cc1Cl | inactive | inactive | inactive | inactive | – | inactive | inactive | inactive | inactive | inactive | inactive | inactive | – | inactive | inactive | inactive | inactive | inactive | – | inactive
O=C1C(Cl)C(CCl)CN1c1cccc(C(F)(F)F)c1 (centres undefined) | inactive | inactive | inactive | inactive | – | inactive | – | inactive | – | – | inactive | inactive | – | inactive | – | inactive | inactive | inactive | 24.5 µM (active) | inactive
CO[C@@H]1[C@H](OC(=O)NC(=O)CCl)CC[C@]2(CO2)[C@H]1[C@@]1(C)O[C@@H]1CC=C(C)C | inactive | – | inactive | inactive | – | inactive | – | inactive | – | inactive | inactive | inactive | 0.0006 µM (active) | – | inactive | inactive | inactive | – | – | –
O=C(CBr)c1ccccc1 | inactive | – | inactive | inactive | inactive | inactive | inactive | inactive | inactive | 54.8 µM (active) | inactive | inactive | – | inactive | inactive | – | – | 61.5 µM (active) | – | –
Cc1ccccc1CCl | inactive | inactive | inactive | inactive | inactive | inactive | – | inactive | – | – | inactive | inactive | inactive | – | – | – | – | – | – | –
CCc1ccc(C(=O)NN(C(=O)c2cc(C)cc(C)c2)C(C)(C)C)cc1 | inactive | 27.3 µM (active) | inactive | inactive | – | inactive | – | inactive | inactive | inactive | inactive | inactive | – | 1.54 µM (active) | inactive | – | – | 27.3 µM (active) | – | –
OCCCBr | inactive | inactive | inactive | inactive | 61.1 µM (active) | inactive | inactive | – | inactive | inactive | – | inactive | – | 54.5 µM (active) | – | – | – | inactive | – | –
